PubChem BioAssay AID540335 (Broad Institute, 2011)
The whole screen tested about 1,300 compounds, of which about 270 (21%) were called active.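 How the source made its calls: active means dose-dependent rise or fall in viability, either side of zero, with half-maximal concentration at or below a set limit; inconclusive means flat curve at 30 to 70% viability loss, or poor fit; inactive means flat within 30% either way, or potency beyond limit.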 Not all results are given here. Entries with a potency or affinity are not part of this list.

Assay: A375 melanoma cell viability reduction, dose response, counter-screen for MITF modulator project, cherry-pick samples, set 2 (AID 540335);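 further: A375 human melanoma cells which do not depend on MITF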
Settings: CellTiter-Glo ATP luminescence, 24 h; series mostly up to 35 µM

Row | Structure (SMILES) | outcome
1 | O=C(CCl)Nc1cccc(S(=O)(=O)N2CCCCCC2)c1 | inactive
2 | Cc1cc(/C(N)=N/OC(=O)c2ccc(Cl)cc2)no1 | inactive
3 | CCCCN1CCc2c1nc1ccc(Br)cc1c2N | inactive
4 | O=C(COC(=O)c1ccccc1C(=O)c1ccc(Cl)c([N+](=O)[O-])c1)NC1CC1 | inactive
5 | CCOc1ccc(-c2ccc(SC)nn2)cc1 | inactive
6 | Cc1ccc(C(=O)N/N=C\c2ccc([N+](=O)[O-])s2)cn1 | inactive
7 | CCN(CC)CCNC(=O)C1CCN(S(=O)(=O)c2c(C)noc2/C=C/c2ccccc2F)CC1 | inactive
8 | Cc1cc(C)cc(OCC(=O)N/N=C/c2ccc([N+](=O)[O-])o2)c1 | inactive
9 | N=c1n(CCN2CCCC2)c2ccccc2n1CC(O)c1ccc(Cl)c(Cl)c1 (stereo not given) | inactive
10 | O=C(CNc1cccc2ccccc12)N/N=C/c1ccc([N+](=O)[O-])o1 | inactive
11 | Cc1ccccc1C(=O)N/N=C/c1ccc([N+](=O)[O-])s1 | inactive
12 | Cc1cc2ncn(/N=C/c3ccc([N+](=O)[O-])o3)c2cc1C | inactive
13 | O=C(N/N=C/c1ccc([N+](=O)[O-])o1)c1cc2ccccc2o1 | inactive
14 | CCOC(=O)CCc1ccc(NC(=O)/C=C/c2ccc([N+](=O)[O-])o2)cc1 | inactive
15 | CC1(C(=O)N/N=C/c2ccc([N+](=O)[O-])o2)CC1(Br)Br (stereo not given) | inactive
16 | CC(C)n1cc(/C=C/c2cc[n+](C)cc2)c2ccccc21 | inactive
17 | COc1ccc(-n2c(C)cc(C(=O)CCl)c2C)cc1 | inactive
18 | CCOc1ccc(-n2c(C)cc(C(=O)CCl)c2C)cc1 | inactive
19 | O=C(Nc1ccc2nc3n(c(=O)c2c1)CCCCC3)c1cc([N+](=O)[O-])ccc1F | inactive
20 | CCOC(=O)c1nnn(-c2ccc([N+](=O)[O-])cc2[N+](=O)[O-])c1C | inactive
21 | Cc1ccc(NC(=O)CCl)cc1S(=O)(=O)N1CCCCCC1 | inactive
22 | O=C(Nc1ccc(-c2nc3ncccc3o2)cc1)c1ccc([N+](=O)[O-])o1 | inactive
23 | CCN(CC)CCn1nc2c3c(cccc3c1=O)-c1ccccc1-2 | inactive
24 | Cc1ccc(NC(=O)CN(C)C(=O)Cn2ncc(Cl)c(Cl)c2=O)cc1 | inactive
25 | COc1cc(C2C(C#N)=C(N)Oc3cc4c(cc32)OCO4)cc(OC)c1OC (stereo not given) | inactive
